Reference: PubChem BioAssay (EPA / NIEHS)
Records with an inconclusive call do not appear. The source made the active and inactive calls. The calls were made as follows: active = hit-call score of the fitted dose curve at least 0.9, where 1 is the maximum; inconclusive = response in the unintended direction; inactive = score below 0.9.

Assays:
[1] = target: human Dopamine Transporter (DAT), SLC6A3 (gene 6531) (UniProt Q01959); assay: NVS_TR_hDAT: NovaScreen (NVS) Transporter Assay for human Dopamine Transporter (DAT) (AID 2283374);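 also: activity means loss of bound radioligand signal relative to DMSO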
How it was run: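 Test chemicals were first screened in duplicate at 25 uM, with actives retested as concentration series. Displacement of a specific radioligand from cell-free human dopamine transporter was measured after 1 h by filtration and scintillation counting.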

[2] = target: human Norepinephrine Transporter (NET), SLC6A2 (gene 6530) (UniProt P23975); assay: NVS_TR_hNET: NovaScreen (NVS) Transporter Assay for human Norepinephrine Transporter (NET) (AID 2283377);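 also: cell-free membrane protein extracted from CHO cells expressing human NET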;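 as to AC50: displacement of radioligand from human NET seen as loss of scintillation signal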
How it was run: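 Scintillation counts of filter-retained radioligand served as the readout, taken 1 h post-dosing in a cell-free CHO-derived system. Test chemicals ran first at 25 uM in duplicate; confirmed hits were retested across concentrations.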

[3] = target: Retinoic acid receptor alpha (Homo sapiens) (UniProt P10276); assay: NVS_NR_hRAR_Antagonist: NovaScreen (NVS) Nuclear Receptor Binding Assay for human Retinoic Acid Alpha Receptor Antagonism (RAR) (AID 2283358)
How it was run: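 TR-FRET, cell-free, antagonist format; 2 h incubation after dosing; DMSO = baseline; signal loss fitted; 25 uM duplicate primary, then conc. series.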

[4] = target: human Peroxisome Proliferator-activated Receptor alpha (PPARa), PPARA (gene 5465) (UniProt Q07869); assay: NVS_NR_hPPARa: NovaScreen (NVS) Nuclear Receptor Binding Assay for human Peroxisome Proliferator-activated Receptor alpha (PPARa) (AID 2283359);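 also: activity means loss of TR-FRET signal versus DMSO baseline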
How it was run: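 Chemicals were first screened in duplicate at 25 uM, and active ones were retested across concentration series. Binding was monitored by TR-FRET one hour after dosing, with decreased signal against DMSO counted as activity.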

[5] = target: Nuclear receptor subfamily 1 group I member 2 (Homo sapiens) (UniProt O75469); assay: NVS_NR_hPXR: NovaScreen (NVS) Nuclear Receptor Binding Assay for human Pregnane X Receptor (PXR) (AID 2283365);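 also: a drop in FRET signal versus DMSO baseline means the compound binds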
How it was run: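 Human PXR protein, cell-free; compound added, incubated 2 h, TR-FRET read. Signal decrease vs DMSO = binding. Screened 25 uM duplicate, actives re-run as dilution series.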

[6] = target: mouse Estrogen Receptor alpha (Era), Esr1 (gene 13982) (UniProt P19785); assay: NVS_NR_mERa: NovaScreen (NVS) Nuclear Receptor Binding Assay for mouse Estrogen Receptor alpha (Era) (AID 2283378);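 also: hit means loss of bound radioligand signal relative to DMSO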
How it was run: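 Extracted mouse Era incubated with tritiated or iodinated radioligand plus test chemical, 18 h. Bound fraction separated on filters, counted by scintillation. DMSO = negative control/baseline; duplicate single-point at 25 uM, then concentration-response follow-up.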

[7] = target: rat Serotonin Transporter (SERT), Slc6a4 (gene 25553) (UniProt P31652); assay: NVS_TR_rSERT: NovaScreen (NVS) Transporter Assay for rat Serotonin Transporter (SERT) (AID 2283375)
How it was run: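 Filtration-based radiodetection quantified loss of specific radioligand binding in rat forebrain membranes after 1 hour of chemical exposure, relative to DMSO. Chemicals were first tested in duplicate at 25 uM.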

[8] = target: Estrogen receptor (Homo sapiens) + Estrogen receptor beta (Homo sapiens) (UniProt P03372+Q92731); assay: OT_ER_ERaERb_1440: Odyssey Thera (OT) 24-hour HEK293T Protein-Complementation Assay for Estrogen Receptor-alpha/-beta Homodimer (AID 2283356);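 also: heteromer of ER alpha and ER beta binding domains; hits raise reporter fluorescence and both agonists and antagonists give an increase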
How it was run: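 Stable HEK293T PCA line, ERα LBD 310-547 + ERβ LBD 263-489 fused to reporter fragments; 24 h treatment; fluorescence read by laser scanning cytometry; positive fitting direction relative to DMSO.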

[9] = target: Estrogen receptor beta (Homo sapiens) (UniProt Q92731); assay: OT_ER_ERbERb_0480: Odyssey Thera (OT) 8-hour HEK293T Protein-Complementation Assay for Estrogen Receptor-beta/-beta Homodimer (AID 2283357);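 also: active means signal gain over DMSO baseline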
How it was run: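 Cells (HEK293T, stable ER-beta LBD PCA pair) are treated 8 hours, fixed and Draq5-stained; signal is fluorescence intensity increase relative to vehicle, fitted in the gain direction.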

[10] = target: Glucocorticoid receptor (Homo sapiens) (UniProt P04150); assay: NVS_NR_hGR: NovaScreen (NVS) Nuclear Receptor Binding Assay for human Glucocorticoid Receptor (GR) (AID 2283363);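 also: activity is loss of specific radioligand binding signal relative to DMSO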
How it was run: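 Competitive displacement of a labelled ligand was measured on cell-free receptor preparations after 16 h exposure. Initial testing used 25 uM in duplicate with plate controls; confirmed actives went into concentration series.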

human Norepinephrine Transporter (NET), SLC6A2 (gene 6530), sequence (P23975 whole entry, looked up): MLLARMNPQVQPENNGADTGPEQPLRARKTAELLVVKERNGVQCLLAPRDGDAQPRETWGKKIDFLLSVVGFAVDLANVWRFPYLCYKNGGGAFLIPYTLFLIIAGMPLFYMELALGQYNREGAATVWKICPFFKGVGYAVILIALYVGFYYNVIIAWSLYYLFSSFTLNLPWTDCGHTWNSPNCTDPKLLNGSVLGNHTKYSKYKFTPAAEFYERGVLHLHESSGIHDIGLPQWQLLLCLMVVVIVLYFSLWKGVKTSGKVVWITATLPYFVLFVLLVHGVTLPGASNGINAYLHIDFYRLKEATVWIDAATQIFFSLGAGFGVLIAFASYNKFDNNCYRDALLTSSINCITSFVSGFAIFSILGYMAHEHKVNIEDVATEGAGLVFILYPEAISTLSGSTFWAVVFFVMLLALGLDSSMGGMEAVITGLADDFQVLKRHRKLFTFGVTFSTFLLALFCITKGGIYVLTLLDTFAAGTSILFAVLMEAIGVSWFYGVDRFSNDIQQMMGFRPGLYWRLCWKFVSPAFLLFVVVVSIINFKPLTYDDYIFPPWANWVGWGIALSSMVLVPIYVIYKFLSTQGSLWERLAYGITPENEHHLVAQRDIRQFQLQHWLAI
mouse Estrogen Receptor alpha (Era), Esr1 (gene 13982), sequence (P19785 whole entry, looked up): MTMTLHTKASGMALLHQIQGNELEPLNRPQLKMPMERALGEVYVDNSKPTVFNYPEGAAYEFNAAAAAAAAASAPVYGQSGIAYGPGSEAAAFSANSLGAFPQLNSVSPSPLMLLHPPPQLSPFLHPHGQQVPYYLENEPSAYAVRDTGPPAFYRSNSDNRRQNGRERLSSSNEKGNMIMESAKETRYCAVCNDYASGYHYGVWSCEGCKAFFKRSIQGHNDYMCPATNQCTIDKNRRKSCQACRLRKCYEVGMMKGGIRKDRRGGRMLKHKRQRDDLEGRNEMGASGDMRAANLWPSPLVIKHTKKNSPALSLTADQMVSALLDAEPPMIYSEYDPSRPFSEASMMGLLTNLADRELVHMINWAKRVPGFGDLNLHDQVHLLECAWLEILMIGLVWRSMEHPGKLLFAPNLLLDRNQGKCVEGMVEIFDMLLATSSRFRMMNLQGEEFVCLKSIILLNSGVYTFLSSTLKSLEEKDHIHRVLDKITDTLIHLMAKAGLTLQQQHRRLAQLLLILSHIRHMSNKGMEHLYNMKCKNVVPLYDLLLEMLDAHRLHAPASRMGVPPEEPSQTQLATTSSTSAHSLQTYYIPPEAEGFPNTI
Nuclear receptor subfamily 1 group I member 2 (Homo sapiens), sequence (O75469 whole entry, looked up): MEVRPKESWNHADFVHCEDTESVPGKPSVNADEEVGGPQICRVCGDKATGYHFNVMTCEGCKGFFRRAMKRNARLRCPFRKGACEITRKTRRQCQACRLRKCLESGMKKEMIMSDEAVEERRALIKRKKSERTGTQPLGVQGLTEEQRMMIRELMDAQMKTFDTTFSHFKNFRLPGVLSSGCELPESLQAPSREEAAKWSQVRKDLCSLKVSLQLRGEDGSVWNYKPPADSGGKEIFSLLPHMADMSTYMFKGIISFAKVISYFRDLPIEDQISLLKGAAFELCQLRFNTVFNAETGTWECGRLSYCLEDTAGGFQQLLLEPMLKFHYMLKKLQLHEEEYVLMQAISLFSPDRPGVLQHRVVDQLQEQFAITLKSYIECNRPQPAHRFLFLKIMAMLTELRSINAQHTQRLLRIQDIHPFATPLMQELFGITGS
Glucocorticoid receptor (Homo sapiens), sequence (P04150 whole entry, looked up): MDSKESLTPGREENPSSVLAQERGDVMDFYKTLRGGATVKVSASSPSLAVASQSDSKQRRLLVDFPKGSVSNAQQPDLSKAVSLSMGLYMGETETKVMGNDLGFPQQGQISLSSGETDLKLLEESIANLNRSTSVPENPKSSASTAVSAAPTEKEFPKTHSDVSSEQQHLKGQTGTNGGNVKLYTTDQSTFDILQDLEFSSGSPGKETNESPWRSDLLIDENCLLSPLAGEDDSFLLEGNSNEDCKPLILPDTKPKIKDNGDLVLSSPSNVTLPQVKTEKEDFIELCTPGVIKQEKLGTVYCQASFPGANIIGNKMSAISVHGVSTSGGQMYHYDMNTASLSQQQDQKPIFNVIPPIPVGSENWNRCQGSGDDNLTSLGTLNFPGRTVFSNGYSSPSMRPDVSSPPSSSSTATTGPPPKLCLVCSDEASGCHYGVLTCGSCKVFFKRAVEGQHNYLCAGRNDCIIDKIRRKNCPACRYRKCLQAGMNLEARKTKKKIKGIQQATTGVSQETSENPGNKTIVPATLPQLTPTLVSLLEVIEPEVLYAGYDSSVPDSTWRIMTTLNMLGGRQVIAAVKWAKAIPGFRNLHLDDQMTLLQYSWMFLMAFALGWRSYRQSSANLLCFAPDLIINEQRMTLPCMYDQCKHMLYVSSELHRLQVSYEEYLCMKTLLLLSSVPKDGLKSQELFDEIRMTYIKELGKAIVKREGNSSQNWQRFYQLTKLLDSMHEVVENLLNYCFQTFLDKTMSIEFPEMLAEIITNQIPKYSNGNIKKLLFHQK
human Peroxisome Proliferator-activated Receptor alpha (PPARa), PPARA (gene 5465), sequence (Q07869 whole entry, looked up): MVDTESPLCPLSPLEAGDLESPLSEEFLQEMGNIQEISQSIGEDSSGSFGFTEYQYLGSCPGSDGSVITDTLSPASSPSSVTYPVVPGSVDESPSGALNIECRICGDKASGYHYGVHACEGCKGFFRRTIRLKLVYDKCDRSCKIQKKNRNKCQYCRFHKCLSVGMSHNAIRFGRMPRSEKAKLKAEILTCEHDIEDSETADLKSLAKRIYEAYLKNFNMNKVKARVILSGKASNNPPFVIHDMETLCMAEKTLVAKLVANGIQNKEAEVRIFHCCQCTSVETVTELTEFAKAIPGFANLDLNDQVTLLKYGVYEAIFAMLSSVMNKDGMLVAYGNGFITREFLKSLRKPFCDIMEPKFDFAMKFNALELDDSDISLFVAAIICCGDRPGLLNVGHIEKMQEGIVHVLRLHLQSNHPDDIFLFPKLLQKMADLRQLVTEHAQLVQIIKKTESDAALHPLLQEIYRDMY
rat Serotonin Transporter (SERT), Slc6a4 (gene 25553), sequence (P31652 whole entry, looked up): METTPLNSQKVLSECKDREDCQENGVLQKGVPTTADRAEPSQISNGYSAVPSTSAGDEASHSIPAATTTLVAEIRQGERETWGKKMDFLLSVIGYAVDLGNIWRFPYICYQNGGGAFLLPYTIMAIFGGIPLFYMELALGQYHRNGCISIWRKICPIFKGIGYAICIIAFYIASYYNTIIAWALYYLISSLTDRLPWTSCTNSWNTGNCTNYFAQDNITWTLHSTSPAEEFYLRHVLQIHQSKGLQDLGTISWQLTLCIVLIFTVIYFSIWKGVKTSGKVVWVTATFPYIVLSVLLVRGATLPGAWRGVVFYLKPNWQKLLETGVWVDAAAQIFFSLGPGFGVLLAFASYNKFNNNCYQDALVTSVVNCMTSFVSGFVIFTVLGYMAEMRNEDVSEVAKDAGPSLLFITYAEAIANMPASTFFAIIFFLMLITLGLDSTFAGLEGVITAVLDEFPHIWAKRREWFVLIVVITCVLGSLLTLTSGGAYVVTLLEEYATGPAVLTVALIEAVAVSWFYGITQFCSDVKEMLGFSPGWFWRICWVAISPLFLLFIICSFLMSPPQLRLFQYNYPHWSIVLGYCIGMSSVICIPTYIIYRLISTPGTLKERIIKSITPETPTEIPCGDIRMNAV
Estrogen receptor (Homo sapiens) + Estrogen receptor beta (Homo sapiens), sequence (P03372 whole entry, looked up, the tested form may be a part): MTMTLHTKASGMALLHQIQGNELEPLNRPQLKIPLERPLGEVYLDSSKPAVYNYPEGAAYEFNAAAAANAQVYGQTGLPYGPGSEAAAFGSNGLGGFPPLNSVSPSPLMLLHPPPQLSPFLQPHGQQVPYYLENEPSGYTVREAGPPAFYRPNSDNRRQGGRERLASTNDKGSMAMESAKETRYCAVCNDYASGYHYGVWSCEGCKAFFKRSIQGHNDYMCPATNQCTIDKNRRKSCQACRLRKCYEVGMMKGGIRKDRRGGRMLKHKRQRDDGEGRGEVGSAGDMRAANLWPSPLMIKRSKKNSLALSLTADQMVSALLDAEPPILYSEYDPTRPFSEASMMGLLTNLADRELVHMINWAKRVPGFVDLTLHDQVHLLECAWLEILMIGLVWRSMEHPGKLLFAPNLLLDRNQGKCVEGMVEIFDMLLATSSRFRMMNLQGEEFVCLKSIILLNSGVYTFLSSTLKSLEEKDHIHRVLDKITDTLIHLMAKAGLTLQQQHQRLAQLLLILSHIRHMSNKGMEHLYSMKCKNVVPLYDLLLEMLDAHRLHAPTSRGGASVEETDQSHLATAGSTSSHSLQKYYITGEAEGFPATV
Estrogen receptor (Homo sapiens) + Estrogen receptor beta (Homo sapiens), sequence (Q92731 whole entry, looked up, the tested form may be a part): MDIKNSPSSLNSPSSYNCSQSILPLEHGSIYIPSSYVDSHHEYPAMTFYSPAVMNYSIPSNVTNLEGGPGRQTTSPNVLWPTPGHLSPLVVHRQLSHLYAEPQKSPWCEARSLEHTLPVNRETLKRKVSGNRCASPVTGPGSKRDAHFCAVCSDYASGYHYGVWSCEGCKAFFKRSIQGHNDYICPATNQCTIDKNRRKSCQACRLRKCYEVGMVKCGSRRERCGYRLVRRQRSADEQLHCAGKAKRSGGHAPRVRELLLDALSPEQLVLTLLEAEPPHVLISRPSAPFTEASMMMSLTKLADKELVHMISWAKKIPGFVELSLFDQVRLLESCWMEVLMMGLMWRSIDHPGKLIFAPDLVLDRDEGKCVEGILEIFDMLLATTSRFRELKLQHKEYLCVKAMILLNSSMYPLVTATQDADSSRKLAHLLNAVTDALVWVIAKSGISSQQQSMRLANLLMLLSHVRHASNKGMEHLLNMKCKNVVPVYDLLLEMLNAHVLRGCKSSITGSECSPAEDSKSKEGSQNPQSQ
Estrogen receptor beta (Homo sapiens), sequence (Q92731 whole entry, looked up, the tested form may be a part): as above

CCOC(=O)C=Cc1ccccc1
outcome [1]: inactive
AC50 [2]: 25 µM (active)

CCCCCCCCCCCCOCCOS(=O)(=O)O
AC50 [3]: 16.2 µM (active)
AC50 [4]: 5.08 µM (active)
AC50 [5]: 25 µM (active)
AC50 [6]: 29.4 µM (active)

CC(C)Cc1ccccc1
outcome [7]: inactive

CN(C)C(=O)Nc1ccccc1
outcome [8]: inactive
outcome [5]: inactive

O=C1OC2(c3ccc(O)cc3Oc3cc(O)ccc32)c2ccccc21
outcome [9]: inactive
AC50 [10]: 25 µM (active)
outcome [2]: inactive
AC50 [6]: 25 µM (active)
